Assay results as given in PubChem BioAssay (EPA / NIEHS).
Records with an inconclusive call do not appear. Activity calls are given as the source filed them. Rule for the calls, unless noted: active = hit-call score of the fitted dose curve at least 0.9, where 1 is the maximum; inconclusive = response in the unintended direction; inactive = score below 0.9.

Tests used:
[1] = Tanguay_ZF_120hpf_JAW_legacy: (Legacy) Oregon State University Tanguay Lab 120 Hour Post-fertilization zebrafish Assay for Jaw Malformation (AID 2283638)
Outline: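 Steps: dechorionate 4 hpf embryos (pronase); plate 1/well at 6 hpf; add test chemical, 0.64% DMSO final; seal, cover, hold at 28C statically to 120 hpf; score jaw defect presence/absence microscopically. Dead embryos not scored.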

[2] = Tanguay_ZF_120hpf_OTIC_legacy: (Legacy) Oregon State University Tanguay Lab 120 Hour Post-fertilization zebrafish Assay for Otic Vesicle Malformation (AID 2283639)
Outline: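 Otic vesicle malformation is read as a yes/no morphology call at 120 hpf. Exposure is static at 28C with 0.64% (vol/vol) DMSO; embryos that die are excluded from non-mortality endpoints.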

[3] = Tanguay_ZF_120hpf_PE_legacy: (Legacy) Oregon State University Tanguay Lab 120 Hour Post-fertilization zebrafish Assay for Pericardial Edema (AID 2283640);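 for AC50: potency for increased incidence of pericardial edema versus DMSO baseline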
Outline: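 Embryos from wild-type 5D adults were staged, then dosed in 0.64% DMSO. They were kept sealed in the dark at 28C until 120 hpf. Pericardial edema was then recorded as present or absent.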

[4] = Tanguay_ZF_120hpf_SOMI_legacy: (Legacy) Oregon State University Tanguay Lab 120 Hour Post-fertilization zebrafish Assay for Somite Malformation (AID 2283647)
Outline: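 Read-out: presence or absence of somite malformation in 120 hpf larvae, gain-of-signal relative to DMSO baseline. Embryos lacked chorion (pronase, 4 hpf) and were exposed statically from 6 hpf at 28C; dead larvae not scored.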

[5] = Tanguay_ZF_120hpf_PIG_legacy: (Legacy) Oregon State University Tanguay Lab 120 Hour Post-fertilization zebrafish Assay for Pigmentation Malformation (AID 2283650)
Outline: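 Dechorionated Tropical 5D wild-type embryos, one per well from 6 hpf, statically exposed at 28C in the dark until 120 hpf, 0.64% DMSO final. Pigmentation scored present/absent by brightfield microscopy; dead embryos not scored; fitted versus DMSO.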

[6] = Tanguay_ZF_120hpf_SWIM_legacy: (Legacy) Oregon State University Tanguay Lab 120 Hour Post-fertilization zebrafish Assay for Swim Bladder Malformation (AID 2283654);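 note: swim bladder malformation in each larva scored yes or no under brightfield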
Outline: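 Dechorionated wild-type Tropical 5D zebrafish embryos, one per well from 6 hpf, were statically exposed at 28C until 120 hpf in 0.64% DMSO. Swim bladder malformation scored as present/absent by brightfield microscopy; not scored in dead larvae.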

[7] = Tanguay_ZF_120hpf_TRUN_legacy: (Legacy) Oregon State University Tanguay Lab 120 Hour Post-fertilization zebrafish Assay for Truncated Body (AID 2283655)
Outline: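 Truncated body is recorded as a binary endpoint at 120 hpf by brightfield imaging of wild-type 5D larvae. Exposure runs statically from 6 hpf at 28C with 0.64% DMSO; embryos dying earlier are not scored.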

[8] = Tanguay_ZF_120hpf_NC_legacy: (Legacy) Oregon State University Tanguay Lab 120 Hour Post-fertilization zebrafish Assay for Notochord and Tail Malformation (AID 2283656)
Outline: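 Dechorionated 5D zebrafish, 1/well from 6 hpf; static exposure to 120 hpf, 28C, sealed, dark; final DMSO 0.64% v/v. NC scored binary (present/absent); dead embryos not scored. Fit vs DMSO baseline, gain direction.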

[9] = Tanguay_ZF_120hpf_TR_legacy: (Legacy) Oregon State University Tanguay Lab 120 Hour Post-fertilization zebrafish Assay for Touch Response (AID 2283667)
Outline: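 Tropical 5D wild-type zebrafish embryos statically exposed to 120 hpf at 28°C, sealed and dark-covered, 0.64% DMSO final; touch response scored as present/absent by brightfield microscopy at 120 hpf. Trimethyltin chloride 5 uM positive control; dead embryos not scored.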

[10] = Tanguay_ZF_120hpf_BRAI_legacy: (Legacy) Oregon State University Tanguay Lab 120 Hour Post-fertilization zebrafish Assay for Brain Malformation (AID 2283641)
Outline: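 Wild-type 5D larvae, static waterborne exposure to 120 hpf, 28C, 0.64% v/v DMSO. Brightfield scoring of brain defects, binary; dead embryos excluded. Positive ctrl 5uM trimethyltin chloride.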

[11] = Tanguay_ZF_120hpf_PFIN_legacy: (Legacy) Oregon State University Tanguay Lab 120 Hour Post-fertilization zebrafish Assay for Pectoral Fin Malformation (AID 2283648);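 note: each larva judged yes or no for fin defect by brightfield with dead larvae skipped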
Outline: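 Dechorionated Tropical 5D wild-type zebrafish embryos, one per well, statically exposed from 6 to 120 hpf at 28C with 0.64% DMSO final. Pectoral fin malformation scored present/absent by brightfield at 120 hpf; not scored in dead embryos.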

[12] = Tanguay_ZF_120hpf_CIRC_legacy: (Legacy) Oregon State University Tanguay Lab 120 Hour Post-fertilization zebrafish Assay for Circulatory Malformation (AID 2283651)
Outline: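 Using wild-type Tropical 5D zebrafish, we exposed dechorionated embryos from 6 to 120 hpf in embryo medium with 0.64% DMSO. Circulatory defects were scored as present or absent; 5uM trimethyltin chloride served as positive control.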

[13] = test system: Thyroperoxidase (TPO), gene 54314; assay: CCTE_Simmons_AUR_rTPO: CCTE's Amplex UltraRed Assay for Thyroperoxidase (TPO) Inhibition, Simmons Lab (AID 2283662);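 note: potency for loss of signal meaning inhibition of peroxidase activity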
Outline: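 Rat thyroid microsomal TPO + 25 uM AUR in 200 mM K phosphate; cpd 5 nM–87.5 uM [final], 8 conc, 0.5% DMSO; 300 uM H2O2 starts rxn; 37C dark 30 min; endpoint FI 544/590 nm; n=3.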

[14] = CCTE_Simmons_CellTiterGLO_HEK293T: Viability Assessment in CCTE's Assays for Thyroperoxidase (TPO) Inhibition, Simmons Lab (AID 2283665)
Outline: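 Cytotoxicity counter-screen: human HEK293T cells in low-serum (1% FBS) medium receive test chemical, 5 nM to 87.5 uM final, for 24 h; ATP is quantified by luciferase luminescence.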

[15] = Tanguay_ZF_120hpf_CFIN_legacy: (Legacy) Oregon State University Tanguay Lab 120 Hour Post-fertilization zebrafish Assay for Caudal Fin Malformation (AID 2283649)
Outline: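 Binary presence or absence of caudal fin malformation at 120 hpf, read by brightfield microscopy, with DMSO as baseline. Larvae came from 5D wild-type embryos exposed statically from 6 hpf at 28C after pronase dechorionation.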

[16] = read-out: solute carrier (SLC22A6), SLC22A6 (gene 9356); assay: LTEA_HepaRG_SLC22A6: Life Technologies and Expression Analysis (LTEA) Assay for solute carrier (SLC22A6) using HepaRG (AID 2283653; active = hit-call score of the fitted dose curve at least 0.9, where 1 is the maximum; inactive = score below 0.9); settings: mRNA level, 48 h; actives raise or lower the signal
Outline: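 Read-out is SLC22A6 transcript level by qRT-PCR, normalised to three housekeeping genes and fitted for gain or loss relative to 0.5% DMSO vehicle. Human HepaRG cells received chemicals at up to 100 uM for 48 h.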

[17] = read-out: solute carrier (SLC10A1), SLC10A1 (gene 6554); assay: LTEA_HepaRG_SLC10A1: Life Technologies and Expression Analysis (LTEA) Assay for solute carrier (SLC10A1) using HepaRG (AID 2283657; active = hit-call score of the fitted dose curve at least 0.9, where 1 is the maximum; inactive = score below 0.9); settings: mRNA level, 48 h; actives raise or lower the signal
Outline: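 HepaRG cells (single lot) exposed 48 h in serum-free induction medium, 8-point half-log series from 100 uM top in 0.5% DMSO, duplicate. SLC10A1 mRNA by qRT-PCR normalised to ACTB, GAPDH, POLR2A; bidirectional fit versus DMSO.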

[18] = read-out: matrix metalloproteinase-1 (MMP1), MMP1 (gene 4312); assay: LTEA_HepaRG_MMP1: Life Technologies and Expression Analysis (LTEA) Assay for matrix metalloproteinase-1 (MMP1) using HepaRG (AID 2283658; active = hit-call score of the fitted dose curve at least 0.9, where 1 is the maximum; inactive = score below 0.9); settings: mRNA level, 48 h; actives raise or lower the signal
Outline: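 HepaRG, ~100,000 cells/well, 48 h pre-culture; serum-free induction medium; test chemical 8 conc (max 100 uM, half-log), duplicate, 48 h; 0.5% DMSO; qRT-PCR MMP1, housekeeping-normalized; gain/loss fit vs DMSO.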

Structure (SMILES) | outcome [1] | outcome [2] | outcome [3] | outcome [4] | outcome [5] | outcome [6] | outcome [7] | outcome [8] | outcome [9] | outcome [10] | outcome [11] | outcome [12] | AC50 [13] | outcome [14] | AC50 [3] | outcome [15] | outcome [16] | AC50 [17] | outcome [18]
CCCCOC(=O)c1ccccc1 | inactive | inactive | inactive | inactive | inactive | inactive | inactive | inactive | inactive |  |  |  |  |  |  |  |  |  | 
O=S(=O)(O)c1ccc(N=Nc2c(O)ccc3cc(S(=O)(=O)O)ccc23)cc1 |  | inactive | inactive | inactive | inactive | inactive |  | inactive | inactive | inactive | inactive | inactive |  |  |  |  |  |  | 
NC(=O)N(O)[C@@H]1COc2cc(OCc3ccccc3)ccc21 |  | inactive | inactive | inactive |  | inactive | inactive |  | inactive | inactive | inactive |  | 1.29 µM (active) | inactive |  |  |  |  | 
O=C(O)c1cccc(C[C@@H]2COc3ccc(OCc4nc5cc(F)ccc5s4)cc3[C@@H]2O)c1 |  | inactive |  | inactive |  | inactive | inactive |  | inactive | inactive | inactive | inactive |  |  | 953 nM (active) | inactive |  |  | 
CCCc1ccccc1 |  | inactive | inactive | inactive | inactive | inactive |  | inactive | inactive | inactive | inactive | inactive |  |  |  |  |  |  | 
NC(=O)NN=Cc1ccc([N+](=O)[O-])o1 | inactive |  | inactive | inactive | inactive | inactive | inactive | inactive | inactive | inactive | inactive | inactive |  |  |  | inactive |  |  | 
OC(CCl)CCl |  | inactive | inactive | inactive | inactive | inactive | inactive | inactive | inactive | inactive | inactive | inactive |  |  |  |  |  |  | 
CCc1cccc(CC)c1N |  | inactive |  | inactive | inactive | inactive |  | inactive | inactive | inactive |  | inactive |  |  |  |  |  |  | 
CCCCN1C(=O)[C@@H]([C@H](O)C2CCCCC2)NC(=O)C12CCN(Cc1ccc(Oc3ccc(C(=O)O)cc3)cc1)CC2 |  | inactive | inactive | inactive | inactive |  | inactive | inactive | inactive | inactive | inactive | inactive |  |  |  |  |  |  | 
Cc1ncc([C@@H](CCCCCCc2ccc3c(n2)NCCC3)CC(=O)O)cn1 |  | inactive | inactive | inactive | inactive | inactive | inactive | inactive | inactive | inactive |  | inactive |  |  |  |  |  |  | 
CCCCCCCCN(C)C | inactive | inactive |  | inactive | inactive | inactive | inactive | inactive | inactive | inactive | inactive | inactive |  |  |  | inactive |  |  | 
c1ccc2c(c1)-c1cccc3c1c-2cc1ccccc13 |  | inactive |  | inactive | inactive | inactive | inactive |  | inactive | inactive | inactive | inactive |  |  |  | inactive |  |  | 
Cc1ccc(S(=O)(=O)NC(=O)NN2CCCCCC2)cc1 |  | inactive | inactive | inactive | inactive | inactive | inactive | inactive | inactive | inactive | inactive | inactive | 8.68 µM (active) | inactive |  |  |  |  | 
c1ccc2cc3ccccc3cc2c1 |  | inactive | inactive | inactive | inactive | inactive | inactive |  | inactive |  | inactive |  | 10.6 µM (active) | inactive |  | inactive | inactive | 10.4 µM (active) | inactive
C=CN1CCCC1=O |  | inactive |  | inactive | inactive | inactive | inactive |  |  |  | inactive |  |  |  |  |  |  |  | 
NC(N)=O |  | inactive |  | inactive | inactive | inactive | inactive | inactive | inactive |  | inactive |  |  |  |  | inactive |  |  | 
COS(C)(=O)=O |  | inactive | inactive | inactive | inactive | inactive | inactive | inactive | inactive | inactive | inactive | inactive | 49.7 µM (active) | inactive |  |  |  |  | 
O=C(O)c1ccc2c(c1)nc(C(=O)NC1CCN(C3CC3)CC1)n2Cc1cc(-c2ccc(Cl)s2)on1 | inactive |  | inactive | inactive | inactive | inactive | inactive | inactive | inactive | inactive | inactive | inactive |  |  |  |  |  |  | 
O=C1CN(N=Cc2ccc([N+](=O)[O-])o2)C(=O)N1 |  | inactive |  | inactive |  | inactive | inactive | inactive | inactive | inactive | inactive | inactive |  |  |  |  |  |  | 
